# From the supplement of paper PMC10849652
# The full data set covers some 8,800 targets. This sample favours those with a hit. About 0.5% of all pairs of compound and target were hits. Values without a mark were called inactive.
# Columns and labels:
# Assay in all cases: log2 fold change, soluble protein after heating vs DMSO (PISA); higher = thermal stabilisation; K562 lysate, 10 uM; active = over 0.2 and 3.5 SD of the protein, either way, in both replicates (recomputed)
# ibrutinib = compound: C=CC(=O)N1CCC[C@@H](n2nc(-c3ccc(Oc4ccccc4)cc3)c3c(N)ncnc32)C1 [ibrutinib]
# How it was run: (§1)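 Thermal stability, expressed as log-two fold change relative to solvent controls, is given from duplicates. Crude K562 extract in PBS pH 7.4 with 1 mM MgCl2, at 1 mg/mL protein, was treated with 10 μM compound for 30 min and heated in aliquots for 3 min across 48°C-58°C. After pooling, adjustment to 0.5% NP-40 at 4°C and centrifugation at 21,000xg for 90 min, supernatant protein was measured by TMTpro 16plex LC-MS/MS with channel sums equalised.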
# [1] = compound: CC(=O)c1cnc2ccc(-c3cc(Cl)c(O)c(Cl)c3)nc2c1N[C@H]1CC[C@H](CN(C)C)CC1
# How it was run: as §1
# ralimetinib = compound: CC(C)(C)Cn1c(N)nc2ccc(-c3[nH]c(C(C)(C)C)nc3-c3ccc(F)cc3)nc21 [ralimetinib]
# How it was run: as §1
# [2] = compound: CC(C)(O)CC(=O)NCCn1ccc2ncnc(Nc3ccc(Oc4cccc(C(F)(F)F)c4)c(Cl)c3)c21
# How it was run: as §1
# [3] = compound: CC(C)C1=C2N=C(C=C(N2N=C1)NCC3=CC=CC=C3)NCCCCCCN
# How it was run: as §1
# [4] = compound: CC1=C(C(CC(=O)N1)C2=CC=C(C=C2)C(F)(F)F)C(=O)NC3=C(C=C4C(=C3)C=NN4)F
# How it was run: as §1
# [5] = compound: CC1=C(C2=C(C=C1)C(=O)C3=CC=CC=C3N2CCCN)C
# How it was run: as §1
# [6] = compound: CC1=C(C=C(C=C1)NC(=O)C2=CC(=CC=C2)C(C)(C)C#N)NC3=CC4=C(C=C3)N=CN(C4=O)C
# How it was run: as §1
# [7] = compound: CC1=C(C=C(C=C1)NC(=O)C2=CC(=CC=C2)N(C)C)NC(=O)C3=CC=C(C=C3)O
# How it was run: as §1
# [8] = compound: CC1=CC=C(C=C1)SC2=C3C=C(SC3=CN=C2)C(=O)N
# How it was run: as §1
# UniProt Q10713, sequence (Q10713 whole entry, looked up): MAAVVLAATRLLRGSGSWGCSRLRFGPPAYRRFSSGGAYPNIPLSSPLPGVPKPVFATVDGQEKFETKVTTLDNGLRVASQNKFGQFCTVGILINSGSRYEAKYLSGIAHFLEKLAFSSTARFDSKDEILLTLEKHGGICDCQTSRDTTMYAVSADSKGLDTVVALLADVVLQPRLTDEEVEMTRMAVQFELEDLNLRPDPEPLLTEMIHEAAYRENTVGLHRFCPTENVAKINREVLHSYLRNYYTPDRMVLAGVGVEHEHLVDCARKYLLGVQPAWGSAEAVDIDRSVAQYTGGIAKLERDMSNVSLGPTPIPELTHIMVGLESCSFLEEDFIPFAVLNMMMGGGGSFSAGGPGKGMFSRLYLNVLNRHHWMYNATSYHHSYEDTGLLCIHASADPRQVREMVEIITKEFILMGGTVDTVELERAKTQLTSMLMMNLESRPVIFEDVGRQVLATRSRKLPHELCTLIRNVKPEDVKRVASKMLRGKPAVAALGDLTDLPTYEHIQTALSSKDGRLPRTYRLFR
# UniProt P17706, sequence (P17706 whole entry, looked up): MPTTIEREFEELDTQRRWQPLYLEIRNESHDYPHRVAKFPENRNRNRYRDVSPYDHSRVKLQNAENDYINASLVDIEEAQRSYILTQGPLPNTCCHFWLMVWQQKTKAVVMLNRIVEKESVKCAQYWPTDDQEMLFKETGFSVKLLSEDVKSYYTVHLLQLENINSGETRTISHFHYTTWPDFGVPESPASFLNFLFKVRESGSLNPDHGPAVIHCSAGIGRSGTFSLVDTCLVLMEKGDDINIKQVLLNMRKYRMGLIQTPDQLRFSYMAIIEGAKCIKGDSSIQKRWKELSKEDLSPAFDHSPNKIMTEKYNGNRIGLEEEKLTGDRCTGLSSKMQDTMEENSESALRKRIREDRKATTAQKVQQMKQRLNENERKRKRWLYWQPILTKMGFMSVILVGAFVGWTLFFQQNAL
# UniProt Q8TCD6, sequence (Q8TCD6 whole entry, looked up): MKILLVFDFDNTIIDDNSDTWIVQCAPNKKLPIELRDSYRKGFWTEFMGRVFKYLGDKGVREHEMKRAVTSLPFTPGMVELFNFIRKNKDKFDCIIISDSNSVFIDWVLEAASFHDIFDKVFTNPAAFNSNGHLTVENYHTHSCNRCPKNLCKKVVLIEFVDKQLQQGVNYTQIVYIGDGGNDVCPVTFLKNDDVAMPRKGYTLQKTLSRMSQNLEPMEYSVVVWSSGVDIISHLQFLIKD
# UniProt Q93096, sequence (Q93096 whole entry, looked up): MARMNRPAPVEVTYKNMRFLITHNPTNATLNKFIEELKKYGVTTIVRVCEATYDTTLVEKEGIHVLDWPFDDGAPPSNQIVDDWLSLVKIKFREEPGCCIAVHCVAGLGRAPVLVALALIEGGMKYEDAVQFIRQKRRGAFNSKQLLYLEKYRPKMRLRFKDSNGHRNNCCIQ
# UniProt P0C869, sequence (P0C869 whole entry, looked up): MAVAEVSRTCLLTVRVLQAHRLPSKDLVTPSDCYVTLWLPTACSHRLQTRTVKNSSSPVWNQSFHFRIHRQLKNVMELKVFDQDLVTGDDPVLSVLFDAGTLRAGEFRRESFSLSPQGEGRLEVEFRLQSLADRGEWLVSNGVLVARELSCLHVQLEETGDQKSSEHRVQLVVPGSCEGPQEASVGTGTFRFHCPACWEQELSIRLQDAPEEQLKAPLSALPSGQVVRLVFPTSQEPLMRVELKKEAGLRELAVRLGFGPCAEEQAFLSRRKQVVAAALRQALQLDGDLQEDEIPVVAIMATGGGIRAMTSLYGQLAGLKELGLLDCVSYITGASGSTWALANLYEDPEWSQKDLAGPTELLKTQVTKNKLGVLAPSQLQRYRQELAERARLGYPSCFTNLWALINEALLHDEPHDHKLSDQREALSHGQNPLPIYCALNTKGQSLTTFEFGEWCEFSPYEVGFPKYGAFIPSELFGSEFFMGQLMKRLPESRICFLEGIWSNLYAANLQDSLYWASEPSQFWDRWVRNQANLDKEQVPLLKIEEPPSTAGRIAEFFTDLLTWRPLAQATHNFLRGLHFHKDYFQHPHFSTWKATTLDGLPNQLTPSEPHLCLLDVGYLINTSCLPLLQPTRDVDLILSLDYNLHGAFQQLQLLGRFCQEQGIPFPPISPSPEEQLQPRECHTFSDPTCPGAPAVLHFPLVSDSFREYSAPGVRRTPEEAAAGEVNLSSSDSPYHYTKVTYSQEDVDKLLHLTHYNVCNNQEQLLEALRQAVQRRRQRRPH
# UniProt Q9UBV8, sequence (Q9UBV8 whole entry, looked up): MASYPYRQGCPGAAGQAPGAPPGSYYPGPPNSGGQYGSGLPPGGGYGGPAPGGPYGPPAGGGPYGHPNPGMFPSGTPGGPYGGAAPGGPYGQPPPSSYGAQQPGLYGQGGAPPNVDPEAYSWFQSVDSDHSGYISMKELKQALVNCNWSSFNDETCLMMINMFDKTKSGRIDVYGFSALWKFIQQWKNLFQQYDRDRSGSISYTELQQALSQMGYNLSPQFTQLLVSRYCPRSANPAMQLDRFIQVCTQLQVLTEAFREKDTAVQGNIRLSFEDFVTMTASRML
# UniProt P41219, sequence (P41219 whole entry, looked up): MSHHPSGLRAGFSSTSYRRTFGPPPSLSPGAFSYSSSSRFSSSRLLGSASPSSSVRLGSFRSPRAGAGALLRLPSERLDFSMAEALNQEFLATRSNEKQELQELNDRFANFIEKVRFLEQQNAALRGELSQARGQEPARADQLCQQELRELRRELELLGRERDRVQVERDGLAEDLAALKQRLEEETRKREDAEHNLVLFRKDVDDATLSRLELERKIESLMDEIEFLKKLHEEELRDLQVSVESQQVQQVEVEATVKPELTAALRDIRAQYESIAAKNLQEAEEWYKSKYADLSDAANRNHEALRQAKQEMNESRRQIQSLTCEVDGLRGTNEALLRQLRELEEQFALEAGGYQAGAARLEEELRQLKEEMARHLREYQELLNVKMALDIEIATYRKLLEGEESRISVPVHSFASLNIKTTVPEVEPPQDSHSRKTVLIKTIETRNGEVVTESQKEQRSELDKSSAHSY
# UniProt P05771, sequence (P05771 whole entry, looked up): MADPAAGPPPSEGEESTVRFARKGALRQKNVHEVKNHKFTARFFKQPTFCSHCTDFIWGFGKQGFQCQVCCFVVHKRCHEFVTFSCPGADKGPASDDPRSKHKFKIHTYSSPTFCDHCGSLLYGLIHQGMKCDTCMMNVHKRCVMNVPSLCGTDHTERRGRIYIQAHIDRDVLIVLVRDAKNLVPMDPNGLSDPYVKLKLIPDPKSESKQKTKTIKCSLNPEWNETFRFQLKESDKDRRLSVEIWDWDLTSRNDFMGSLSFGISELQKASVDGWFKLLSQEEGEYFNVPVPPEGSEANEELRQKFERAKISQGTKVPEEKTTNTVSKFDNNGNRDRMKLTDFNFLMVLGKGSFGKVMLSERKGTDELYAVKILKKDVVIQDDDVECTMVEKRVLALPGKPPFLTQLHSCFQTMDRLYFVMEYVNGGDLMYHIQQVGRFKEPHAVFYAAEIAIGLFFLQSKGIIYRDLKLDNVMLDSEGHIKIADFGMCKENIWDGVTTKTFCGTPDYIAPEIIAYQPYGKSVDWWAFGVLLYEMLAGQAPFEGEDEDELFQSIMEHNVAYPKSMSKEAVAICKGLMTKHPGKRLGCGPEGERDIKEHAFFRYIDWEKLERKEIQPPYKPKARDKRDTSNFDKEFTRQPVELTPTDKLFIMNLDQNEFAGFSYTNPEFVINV
# UniProt Q13492, sequence (Q13492 whole entry, looked up): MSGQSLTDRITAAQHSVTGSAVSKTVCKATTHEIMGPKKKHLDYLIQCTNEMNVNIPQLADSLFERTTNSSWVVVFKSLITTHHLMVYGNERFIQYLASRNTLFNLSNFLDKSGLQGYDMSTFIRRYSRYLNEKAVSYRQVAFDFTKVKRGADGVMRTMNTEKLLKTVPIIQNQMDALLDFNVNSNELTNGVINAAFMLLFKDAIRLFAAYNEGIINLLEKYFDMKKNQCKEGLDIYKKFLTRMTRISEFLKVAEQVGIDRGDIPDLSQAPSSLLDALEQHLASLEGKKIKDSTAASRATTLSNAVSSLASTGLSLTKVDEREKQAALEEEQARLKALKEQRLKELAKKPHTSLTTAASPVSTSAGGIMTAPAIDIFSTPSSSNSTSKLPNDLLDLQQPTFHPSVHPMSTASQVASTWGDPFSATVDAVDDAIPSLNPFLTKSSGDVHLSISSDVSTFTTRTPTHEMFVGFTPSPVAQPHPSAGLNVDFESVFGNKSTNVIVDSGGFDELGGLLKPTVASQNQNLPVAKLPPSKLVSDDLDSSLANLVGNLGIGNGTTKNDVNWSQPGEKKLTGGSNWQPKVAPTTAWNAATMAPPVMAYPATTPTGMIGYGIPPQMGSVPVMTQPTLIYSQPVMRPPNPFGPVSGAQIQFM
# UniProt Q99755, sequence (Q99755 whole entry, looked up): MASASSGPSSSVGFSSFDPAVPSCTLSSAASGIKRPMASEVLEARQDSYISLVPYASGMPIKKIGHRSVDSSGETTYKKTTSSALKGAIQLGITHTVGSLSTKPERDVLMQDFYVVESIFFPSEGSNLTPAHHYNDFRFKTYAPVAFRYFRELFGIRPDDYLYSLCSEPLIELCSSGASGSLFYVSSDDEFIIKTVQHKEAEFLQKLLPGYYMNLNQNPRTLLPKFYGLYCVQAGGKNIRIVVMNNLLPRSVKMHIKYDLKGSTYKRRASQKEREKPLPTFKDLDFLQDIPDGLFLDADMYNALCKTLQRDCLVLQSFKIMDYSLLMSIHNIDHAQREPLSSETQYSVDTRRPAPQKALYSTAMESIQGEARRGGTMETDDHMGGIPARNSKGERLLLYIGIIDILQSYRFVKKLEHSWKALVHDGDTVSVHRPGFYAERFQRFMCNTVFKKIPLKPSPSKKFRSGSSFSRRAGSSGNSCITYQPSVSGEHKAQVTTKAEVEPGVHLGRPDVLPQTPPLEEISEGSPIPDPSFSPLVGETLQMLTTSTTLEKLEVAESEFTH
# UniProt Q9UHV9, sequence (Q9UHV9 whole entry, looked up): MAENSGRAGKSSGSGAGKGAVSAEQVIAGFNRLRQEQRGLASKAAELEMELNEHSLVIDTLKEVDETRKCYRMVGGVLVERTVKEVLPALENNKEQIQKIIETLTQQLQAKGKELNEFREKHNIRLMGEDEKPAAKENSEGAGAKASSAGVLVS
Target,log2 fold change (ibrutinib),log2 fold change [1],log2 fold change (ralimetinib),log2 fold change [2],log2 fold change [3],log2 fold change [4],log2 fold change [5],log2 fold change [6],log2 fold change [7],log2 fold change [8]
PIK3R1 (UniProt P27986),-0.018,0.302,-0.003,-0.06,-0.008,-0.006,0.027,-0.013,-0.006,0.019
PFDN2 (UniProt Q9UHV9),0.103,0.006,0.08,0.08,0.005,0.016,0.034,-0.017,-0.033,-0.022
PTP4A1 (UniProt Q93096),0.011,0.027,0.015,-0.071,-0.031,-0.113,-0.007,-0.012,-0.048,0
PDXK (UniProt O00764),0.007,0.014,0.01,-0.006,-0.009,0.017,-0.058,0.016,-0.029,-0.001
PRMT8 (UniProt Q9NR22),-0.073,-0.012,0.036,-0.018,0.003,-0.028,0.009,0.032,0.002,0.007
PMPCA (UniProt Q10713),-0.052,-0.023,0.006,-0.038,-0.047,-0.043,-0.041,0.033,-0.036,0.015
PDS5A (UniProt Q29RF7),0,0.013,0.008,-0.017,-0.029,0.023,-0.038,0.017,0.031,0.039
PCIF1 (UniProt Q9H4Z3),0.019,0.019,0.091,0.017,0,0.002,0.037,-0.033,0.025,-0.029
PIP5K1A (UniProt Q99755),0.012,0.201,-0.053,0.001,0,0.056,-0.127,0.105,0.02,-0.053
PKN1 isoform 2 (UniProt Q16512),0.011,-0.107,-0.001,0.008,0.006,0.091,0.021,0.048,0.035,0.05
PRKCB isoform 2 (UniProt P05771),-0.017,0.548 (active),0.02,0,0.013,0.002,-0.055,0.042,-0.009,-0.113
POLB (UniProt P06746),-0.011,-0.003,0.068,-0.042,0.083,0.017,-0.006,-0.027,-0.034,-0.003
PICALM (UniProt Q13492),-0.023,0.011,-0.025,-0.039,-0.004,-0.018,0.004,0.021,-0.004,-0.005
PHOSPHO2 (UniProt Q8TCD6),-0.01,0.039,0.003,0.035,0.012,-0.017,0.018,0.006,0.048,0.056
PRKAR2B (UniProt P31323),-0.017,0.008,0.007,-0.01,0.022,0.015,-0.004,0.027,0.031,0.03
PI4KB (UniProt Q9UBF8),-0.044,0.208,0.021,-0.021,-0.004,-0.015,-0.018,0.022,0,0.012
PRKCD (UniProt Q05655),0.021,0.162,0.01,-0.005,0.006,0.027,-0.012,-0.004,0.038,0.04
PRKACB isoform 2 (UniProt P22694),-0.006,0.693 (active),0.033,-0.03,-0.013,0.025,-0.014,-0.037,0.014,-0.024
QKI (UniProt Q96PU8),-0.022,-0.012,-0.023,-0.027,0.029,0.065,0.069,-0.094,0.009,-0.023
PRPH isoform 2 (UniProt P41219),-0.099,0.054,0.009,0.067,0.074,0.002,0.007,-0.064,0.023,-0.011
PTGR2 (UniProt Q8N8N7),-0.006,0.026,0.019,0.068,-0.042,-0.011,-0.024,0.006,0.037,0.029
PRADC1 (UniProt Q9BSG0),0.026,-0.395,-0.023,0.041,-0.125,0.026,-0.009,0.072,0.008,-0.023
PTPN2 (UniProt P17706),0.016,-0.014,0.014,-0.001,-0.029,-0.035,0.045,-0.005,0.017,0.007
PPP1R8 (UniProt Q12972),-0.029,-0.026,-0.039,-0.031,0.011,-0.011,-0.034,0.002,-0.036,-0.028
PEF1 (UniProt Q9UBV8),0.009,-0.021,-0.034,-0.036,-0.029,-0.025,-0.004,0.021,0.01,-0.01
PCBP3 (UniProt P57721),-0.026,-0.007,-0.005,-0.021,0,-0.04,-0.006,0.053,-0.02,-0.028
PHGDH (UniProt O43175),0.03,0.021,0.013,0.028,0.012,-0.003,0.013,-0.004,-0.012,0.029
PPFIA2 (UniProt O75334),-0.013,0.01,0.085,0.015,0.006,0.041,0.02,0.047,0.033,-0.022
PLA2G4B isoform 6 (UniProt P0C869),-0.029,-0.046,-0.17,-0.15,0,-0.047,-0.149,0.34,-0.005,-0.052
PFKFB3 isoform 4 (UniProt Q16875),-0.015,0.11,0.044,-0.003,0,0.027,0.003,0.011,-0.019,0.148
